This note sets out measurements from ChEMBL document CHEMBL4513146, “CO-ADD screening of Karazin Kharkiv National University (Ukraine) compounds”.

SMILES strings stand for the structures. Measured potencies and affinities stand elsewhere.

One assay deals with Staphylococcus aureus. The settings on record: Concentration 32 ug.mL-1;; ASSAY_TEST Inhibition of Bacterial Growth; detection method Absorption (OD600); MEDIA CAMHB; plate type 384well; NBS; CORNING #3640; time 18 hr.
In a further assay the test system is Escherichia coli. The settings on record: Concentration 32 ug.mL-1;; ASSAY_TEST Inhibition of Bacterial Growth; detection method Absorption (OD600); MEDIA CAMHB; plate type 384well; NBS; CORNING #3640; time 18 hr.

Consider `COc1ccc(NC(=O)c2ccc3nn(CC(=O)Nc4ccc(C(F)(F)F)cc4)c(=O)n3c2)cc1`, for which the results for the Inhibition in the assay with Staphylococcus aureus and with Escherichia coli were 9.76% and -5.89%, respectively.
Consider `CSc1cccc(NC(=O)Cn2c(=O)c3nnc(C(C)C)n3c3ccccc32)c1`, for which the Inhibition in the assay on Staphylococcus aureus was determined as 14.38%; with Escherichia coli it was 4.25%.
For `CSc1ccc(-c2noc(Cn3nc4ccc(-c5ccccc5)nn4c3=O)n2)cc1`, the Inhibition in the assay with Staphylococcus aureus stood at 3.45%; in the assay with Escherichia coli, 0.55%.
Take `CCCN(C)c1nccn2c(=O)n(CC(=O)Nc3cccc(C(F)(F)F)c3)nc12`: the figures for the Inhibition with Staphylococcus aureus and in the assay with Escherichia coli were 6.48% and 3.02%, respectively.
Regarding `CCCCN(CC)c1ccc2nnc(CCc3nc(-c4ccc(OCc5ccccc5)cc4)no3)n2n1`, the figures for the Inhibition in the assay on Staphylococcus aureus and in the assay with Escherichia coli were 4.18% and -2.08%, respectively.
With `Cc1ccc(-c2cc3c4nnc(SCC(=O)Nc5cccc(Br)c5)n4ccn3n2)cc1`, the Inhibition is given as 5.15% in the assay with Staphylococcus aureus and -4.56% in the assay with Escherichia coli.
As for `Cc1cccc(N(Cc2cccc(F)c2)S(=O)(=O)c2cccn3c(C)nnc23)c1`, the results for the Inhibition in the assay on Staphylococcus aureus and with Escherichia coli were 20.9% and -1.19%, respectively.
Turning to `CCc1nnc2c(S(=O)(=O)N(Cc3cccc(C)c3)c3cccc(Cl)c3)cccn12`, the Inhibition in the assay with Staphylococcus aureus is on record as 2.53%; in the assay on Escherichia coli, -7.38%.
Regarding `Cc1cc(Nc2ccc(F)cc2)nc2nn(Cc3cccc(C#N)c3)c(=O)n12`, the Inhibition is recorded as -3.76% in the assay on Staphylococcus aureus and -11.43% with Escherichia coli.
As for `Cc1oc(-c2ccccc2)nc1CSc1nc2ccccc2n2c(C(C)C)nnc12`, the Inhibition in the assay with Staphylococcus aureus is given as -2.26%; in the assay with Escherichia coli it was -5.26%.
Regarding `CCN(C(=O)Cn1nc2nc(Nc3ccc(F)cc3)ccn2c1=O)c1ccccc1`, the values for the Inhibition in the assay on Staphylococcus aureus and in the assay with Escherichia coli were 12.68% and -3.17%, respectively.
For `O=C(Cn1nc2n(Cc3ccccc3)c(=O)c3ccccc3n2c1=O)Nc1ccc2c(c1)OCO2`, in that order: -3.15% and 1.74%.
In the same order, the values of `Cc1nnc2ccc(S(=O)(=O)N(CC(=O)OC(C)(C)C)c3ccc4c(c3)OCO4)cn12` are 2.93% and -7.09%.
For the compound `CC(C)(C)Sc1ccc2nn(CC(=O)Nc3ccccc3Cl)c(=O)n2n1`, the Inhibition in the assay on Staphylococcus aureus is reported as 7.11%; in the assay with Escherichia coli, -2.79%.
Regarding `Cc1ccc(-c2cc3c4nn(CC(=O)Nc5cc(F)ccc5C)c(=O)n4ccn3n2)cc1C`, the Inhibition in the assay on Staphylococcus aureus is reported as 8.9%; with Escherichia coli it was -4.51%.
As to `CC(=O)c1ccc(NC(=O)Cn2nc3c(Sc4ccc(C)cc4C)nccn3c2=O)cc1`, the Inhibition in the assay on Staphylococcus aureus is given as -12.01%; in the assay on Escherichia coli, -21.11%.
For `Cc1ccc(-c2cc3c4nnc(CCC(=O)N5CCC(Cc6ccccc6)CC5)n4ccn3n2)cc1C`, in that order: 10.73% and 2.4%.

What is called Inhibition is the change of the read-out against control, counted positive when it falls.
